{"source": "PubChem BioAssay (NCATS)", "note": "Inconclusive results are not listed. Where a call stands in place of a potency, no number is given. The source made the active and inactive calls. Calls follow the shape of the dose curve; as a rule, active = well fitted inhibition curve with a large enough effect; inconclusive = small, poorly fitted or top-dose-only effect; inactive = no such curve, though single readings can be large or run the other way.", "data": [{"molecular_target": "Retinaldehyde dehydrogenase 3 (Homo sapiens) (UniProt P47895)", "assay": "qHTS for Inhibitors of the Aldehyde Dehydrogenase Family (ALDH1A3) Primary screen (AID 2061315)", "conditions": "ALDH inhibition qHTS; series mostly up to 56 µM", "values": [{"compound": "CNc1cccc(CCOc2ccc3c(c2)CN(CC(F)(F)F)C(=O)[C@H](CC(=O)O)C3)n1", "Potency": "inactive"}, {"compound": "CC1CC(=O)C2=C(CCC3(O)C(O)c4c(O)cccc4C(=O)C23O)C1", "note": "(stereo not drawn)", "Potency": "inactive"}, {"compound": "C=C(C)C(C)C1OC23CC4(CO2)C(CCC2C5(C)CCC(OC6OCC(O)C(OC7OC(CO)C(O)C(OC8OCC(O)C(O)C8O)C7O)C6OC6OC(CO)C(O)C6O)C(C)(C)C5CCC24C)C3C(C)(O)C1OC(C)=O", "note": "(stereo not drawn)", "Potency": "inactive"}]}]}
